From PubChem BioAssay (NCATS)
Values without a mark were called inactive. Results filed as inconclusive are left out. A call without a number means that no potency is given here. The source made the active and inactive calls. Unless noted, calls follow the shape of the dose curve; as a rule, active = well fitted curve in the direction sought with a large enough effect; inconclusive = small, poorly fitted or top-dose-only effect, or another doubt; inactive = no such curve, though single readings can be large; an effect the other way counts as inactive or inconclusive.

Key:
[1] = KB-8-5-11 P-gp reporter qHTS against the NCATS DSHEA and TCM libraries (AID 1919977)
Procedure, shortened: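 KB-8-5-11, 500 cells/well, DMEM/10% FBS without colchicine; 4 h attach; cpd titrations, 72 h, 37C/5% CO2; CellTiter-Glo, 30 min RT, luminescence.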

[2] = Cell Viability - BJ (AID 421; calls by dose curve;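 also: potency is read from the fitted curve at half-maximal effect; cells exposed to compound for 40 hours at 37 °C before readout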); conditions: BJ fibroblast viability, qHTS
Procedure, shortened: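 Cytotoxicity in human BJ foreskin fibroblasts is scored as loss of cellular ATP after a 40-hour exposure, measured by luciferase luminescence. Controls are DMSO and 100 uM tamoxifen.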

[3] = Cell Viability - HepG2 (AID 433; calls by dose curve;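 also: potency is read from the fitted curve at half-maximal effect; potency for ATP loss meaning cytotoxicity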); conditions: qHTS
Procedure, shortened: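 Read-out is luciferase-based quantitation of cellular ATP as a measure of viable HepG2 cells after 40 h treatment at 37 °C. Signal decrease is scaled between DMSO-only and 100 uM tamoxifen controls, with AC50 fitted by the Hill equation.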

[4] = Cell Viability - MRC5 (AID 434; calls by dose curve;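 also: potency is read from the fitted curve at half-maximal effect; cells exposed to compound for 40 hours at 37 °C; potency reflects cytotoxicity seen as loss of intracellular ATP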); conditions: MRC5 lung fibroblast viability, qHTS
Procedure, shortened: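 MRC5 normal human lung fibroblasts (1500/well) were treated with compounds for 40 hr at 37 °C in complete medium, and viable cells were measured as intracellular ATP by CellTiter-Glo luminescence. AC50 came from Hill fits, normalized to DMSO and 100 uM tamoxifen.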

[5] = Cell Viability - SK-N-SH (AID 435; calls by dose curve;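 also: potency is read from the fitted curve at half-maximal effect; compound exposure lasted 40 h at 37 °C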); conditions: SK-N-SH neuroblastoma cell viability qHTS
Procedure, shortened: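 Luminescent ATP signal served as the viability read-out after 40 hours of compound treatment of human neuroblastoma SK-N-SH cells. Concentration-response data, scaled between DMSO and 100 uM tamoxifen, gave AC50 values by standard Hill modeling.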

[6] = Cell Viability - HUV-EC-C (AID 542); also: nearly all actives have a fitted effect of over 35% in size
Procedure, shortened: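 Decrease in cellular ATP, quantified by luciferase luminescence, reflects toxicity in normal human vascular endothelial HUV-EC-C cells given compound for 40 hr in complete culture medium. Values are AC50s from concentration-response curves.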

[7] = Cell Viability - SH-SY5Y (AID 544); conditions: SH-SY5Y neuroblastoma cell viability; viability change, negative = cytotoxic: at 92.2 µM (top of the series); also: nearly all actives have a fitted effect of over 55% in size
Procedure, shortened: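 Cytotoxicity is scored as a concentration-dependent fall in intracellular ATP in human SH-SY5Y cells treated 40 hr in complete culture medium. Potency is expressed as AC50 from a Hill equation fit.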

[8] = Cell Viability - Renal Proximal Tubule (AID 545); conditions: renal proximal tubule cells viability; at 91.7 µM (top of the series), primary cells of rat origin unless noted; also: nearly all actives have a fitted effect of over 40% in size
Procedure, shortened: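 Luminescent ATP signal (CellTiter-Glo) served as the viability read-out after 40 hr compound exposure of freshly isolated rat proximal tubule cells at 37 °C. Concentration-dependent ATP loss was fitted with the Hill equation to give AC50.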

[9] = Cell Viability - Mesenchymal (AID 546);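 also: cells exposed to compound for 40 hours before reading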
Procedure, shortened: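 Normal human renal glomerulus-derived kidney mesenchymal cells, 1000 per well in complete medium, were treated with compounds for 40 hr at 37 °C. Viability was read as intracellular ATP by CellTiter-Glo luminescence; AC50 values came from Hill-equation fits of qHTS concentration-response data.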

[10] = Cellular Toxicity (caspase-3) HepG2 (AID 654);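 also: cells exposed to compound for 16 hours before reading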
Procedure, shortened: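 qHTS, HepG2, 1500 cells/well, complete medium; cpd 16 h 37 °C; Caspase-Glo 3/7, 20 min RT; lum. Norm: DMSO vs 100 uM tamoxifen; AC50 Hill fit.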

[11] = Cellular Toxicity (caspase-3) HUV-EC-C (AID 656)
Procedure, shortened: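 qHTS; HUV-EC-C, 1000 cells/well; 5 hr settle, 16 hr cmpd, 37°C; Caspase-Glo 3/7, 20 min RT; luminescence. Norm: DMSO = 0%, tamoxifen 100 uM = 100%. Hill-fit AC50.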

[12] = Cellular Toxicity (caspase-3) SHSY5Y (AID 657);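 also: cells exposed to compound for 16 hours at 37 °C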
Procedure, shortened: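 qHTS, SH-SY5Y, 1500 cells/well, 5 h pre-incubation 37 °C; compound 16 h 37 °C; Caspase-Glo 3/7 1 h RT; luminescence. Norm.: DMSO = 0, 10 uM staurosporine = 100%. Hill fit → AC50.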

[13] = Cellular Toxicity (caspase-3) BJ (AID 658);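 also: cells exposed to compound for 16 hours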
Procedure, shortened: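 Luminescent aminoluciferin-substrate cleavage reports caspase 3/7 activity in normal human BJ fibroblasts after 16 hr compound exposure at 37 °C. Normalized to DMSO (basal) and 10 uM staurosporine (100%); AC50 from Hill fit of concentration-response.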

[14] = Cellular Toxicity (caspase-3) MRC-5 (AID 659)
Procedure, shortened: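 Luminescence from caspase-cleaved aminoluciferin substrate (Caspase-Glo 3/7, 1 hr RT) reports caspase 3/7 activity in MRC-5 lung fibroblasts after 16 hr compound exposure. Normalized to DMSO basal and 10 uM staurosporine as 100%; AC50 from Hill fits.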

[15] = Cellular Toxicity (caspase-3) Mesangial (AID 660);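 also: combined caspase 3 and 7 activity read by Caspase-Glo luminescence; cells exposed to compound for 16 h before the caspase read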
Procedure, shortened: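 Concentration-response qHTS: compound-induced rise in caspase 3/7 luminescence in human mesangial cells after 16 h, normalized to DMSO and 100 uM tamoxifen controls.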

[16] = Cellular Toxicity (caspase-3) SK-N-SH (AID 661);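 also: cells exposed to compound for 16 hours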
Procedure, shortened: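 Caspase 3/7 activation is measured as a luminescence increase from aminoluciferin released by substrate cleavage in SK-N-SH cells after 16 hr compound treatment; values are AC50 from concentration-response curves.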

[17] = Cellular Toxicity (caspase-3) Renal Proximal Tubule (AID 667); conditions: renal proximal tubule cells; at 91.7 µM (top of the series), primary cells freshly taken from rat, solvent-only wells 0%, staurosporine 100% unless noted;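 also: cells exposed to compound for 16 hours at 37 °C before detection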
Procedure, shortened: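 AC50 derived by standard Hill fit of concentration-response data, normalized between DMSO basal and 10 uM staurosporine as 100% stimulation. Cells: primary rat kidney proximal tubule, 16 h treatment at 37 °C.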

[18] = molecular target: Cytochrome P450 3A4 (Homo sapiens) (UniProt P08684); experiment: qHTS Assay for Inhibitors and Substrates of Cytochrome P450 3A4 (AID 884); also: nearly all actives have a fitted effect of over 50% in size; also: potency is read from the fitted curve at half-maximal effect
Procedure, shortened: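 20 nM human CYP3A4 with 25 uM Luciferin-PPXE (at KM) in 200 mM KPO4, preincubated 10 min with compound; NADPH regeneration started a 60 min RT reaction. Luciferin detected by luminescence, normalized to 57 uM ketoconazole as full inhibition.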

[19] = qHTS Assay for Identification of Small Molecule Inducers of Hypoxia Response (AID 2120; active = well fitted curve in the direction sought with a large enough effect in the signal ratio, with a control signal flat, not every such curve was filed as active; the % refers to the signal ratio)
Procedure, shortened: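 Induction of beta-lactamase reporter activity was measured in CellSensor HRE-bla ME-180 cells after 17 h compound treatment at 37 degrees C, using CCF4 substrate and the 460nm/530nm emission ratio to derive AC50 values.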

[20] = molecular target: Peroxisome proliferator-activated receptor alpha (Homo sapiens) (UniProt Q07869); experiment: qHTS assay for small molecule agonists of the peroxisome proliferator-activated receptor alpha (PPARalpha) signaling pathway (AID 651778); conditions: PathHunter PPARalpha complementation, chemiluminescence, 6 h; stronger effect = higher value
Procedure, shortened: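 Cells plated at 2,000/well and held overnight at 37 C, 5% CO2, then compound added by pin tool for 6 hr; after PathHunter detection reagent and 60 min at room temperature, chemiluminescence from enzyme complementation was read.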

Chain of Cytochrome P450 3A4 (Homo sapiens) (P08684 whole entry, looked up): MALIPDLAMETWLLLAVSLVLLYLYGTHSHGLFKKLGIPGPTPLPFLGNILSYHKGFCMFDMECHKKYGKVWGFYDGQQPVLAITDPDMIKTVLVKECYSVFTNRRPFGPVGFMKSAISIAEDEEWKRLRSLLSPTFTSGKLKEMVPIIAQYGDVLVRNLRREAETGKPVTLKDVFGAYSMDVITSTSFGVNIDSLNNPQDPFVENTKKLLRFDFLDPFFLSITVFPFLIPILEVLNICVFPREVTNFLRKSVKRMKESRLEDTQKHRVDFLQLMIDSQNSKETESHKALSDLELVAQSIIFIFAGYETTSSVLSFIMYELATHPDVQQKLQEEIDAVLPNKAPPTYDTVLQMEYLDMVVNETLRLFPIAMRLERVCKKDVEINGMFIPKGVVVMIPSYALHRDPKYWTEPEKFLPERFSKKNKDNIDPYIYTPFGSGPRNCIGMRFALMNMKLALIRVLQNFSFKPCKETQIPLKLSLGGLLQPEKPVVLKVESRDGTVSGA
Chain of Peroxisome proliferator-activated receptor alpha (Homo sapiens) (Q07869 whole entry, looked up): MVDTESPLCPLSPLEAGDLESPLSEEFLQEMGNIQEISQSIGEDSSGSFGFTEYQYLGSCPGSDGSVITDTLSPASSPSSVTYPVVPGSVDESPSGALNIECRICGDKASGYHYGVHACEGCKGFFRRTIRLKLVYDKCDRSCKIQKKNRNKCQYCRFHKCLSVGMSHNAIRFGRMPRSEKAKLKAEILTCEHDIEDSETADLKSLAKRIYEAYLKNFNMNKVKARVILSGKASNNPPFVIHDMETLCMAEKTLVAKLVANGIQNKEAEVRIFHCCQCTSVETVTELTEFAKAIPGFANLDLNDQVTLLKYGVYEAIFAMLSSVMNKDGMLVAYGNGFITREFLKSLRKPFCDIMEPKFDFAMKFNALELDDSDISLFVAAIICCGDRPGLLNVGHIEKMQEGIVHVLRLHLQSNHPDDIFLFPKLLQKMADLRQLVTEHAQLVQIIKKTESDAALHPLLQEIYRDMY

Structure (SMILES): CCCCCCCC/C=C\CCCCCCCCCCCC(=O)O
- Potency [1]: inactive

Structure (SMILES): O[C@@H]1[C@@H](O)[C@H](OC/C=C/c2ccccc2)O[C@H](CO[C@@H]2OC[C@H](O)[C@H](O)[C@H]2O)[C@H]1O
- Potency [1]: inactive

Structure (SMILES): CC1=C2[C@H]([C@@H](C)CC[C@@H]2/C=C(\C)C(=O)O)[C@@H](O)C1
- Potency [1]: inactive

Structure (SMILES): C[C@@]12CC[C@@H]3[C@@](CC[C@H]4[C@@]3(C)CCC[C@@]4(C)C(=O)O)(CC1=O)C2
- Potency [1]: inactive

Structure (SMILES): O=C(/C=C/c1ccc(O)c(O)c1)O[C@@H]1CC(O)(C(=O)O)C[C@@H](OC(=O)/C=C/c2ccc(O)c(O)c2)C1O (stereo partly specified)
- Potency [1]: inactive

Structure (SMILES): CC1CC[C@]2(C(=O)O)CC[C@]3(C(=O)O)C(=CCC4[C@@]5(C)CC[C@H](OC6OC(C)C(O)C(OC7OC(CO)C(O)C(O)C7O)C6O)C(C)(C)C5CC[C@]43C)C2C1C (stereo partly specified)
- Potency [1]: inactive

Structure (SMILES): COC1=CC(=O)O[C@@H](/C=C/c2ccc3c(c2)OCO3)C1
- Potency [2]: > 92 µM
- Potency [3]: > 92 µM
- Potency [4]: > 92 µM
- Potency [5]: > 92 µM
- Potency [6]: inactive
- Potency [7]: inactive
- activity change, negative = cytotoxicity [8]: -14.1%
- outcome [9]: inactive
- outcome [10]: inactive
- outcome [11]: inactive
- outcome [12]: inactive
- outcome [13]: inactive
- outcome [14]: inactive
- outcome [15]: inactive
- outcome [16]: inactive
- caspase-3 activation [17]: -22.8%
- Potency [18]: 2.51 µM (active)
- outcome [19]: inactive
- max response [20]: -0.53%
- Potency [1]: inactive

Structure (SMILES): O=C(/C=C/c1ccc(O)c(O)c1)O[C@H]1[C@H](O)C[C@](O)(C(=O)O)C[C@H]1OC(=O)/C=C/c1ccc(O)c(O)c1
- Potency [1]: inactive

Structure (SMILES): C=C1C[C@@]23CC[C@H]4[C@](C)(CCC[C@]4(C)C(=O)O[C@@H]4O[C@H](CO)[C@@H](O)[C@H](O)[C@H]4O)[C@@H]2CC[C@]1(O[C@H]1O[C@@H](CO)[C@H](O)[C@@H](O)[C@@H]1O)C3
- Potency [1]: inactive

Structure (SMILES): O=Cc1ccccc1O
- Potency [1]: inactive

Structure (SMILES): C[C@@H]1OC(O[C@H]2[C@H](O)[C@@H](O)[C@H](OC[C@H]3O[C@@H](OC(=O)[C@]45CCC(C)(C)C[C@@H]4C4=CCC6[C@@]7(C)CC[C@H](OC8OC[C@H](O)[C@H](O)[C@H]8OC8O[C@@H](C)[C@H](O)[C@@H](O)[C@H]8O)[C@@](C)(CO)C7CC[C@@]6(C)[C@]4(C)CC5)[C@H](O)[C@@H](O)[C@@H]3O)O[C@@H]2CO)[C@H](O)[C@H](O)[C@H]1O (stereo partly specified)
- Potency [1]: inactive

Structure (SMILES): C=C1CC[C@H](O)C/C1=C\C=C1/CCC[C@]2(C)[C@@H]([C@H](C)CC[C@H](C)C(C)C)CC[C@@H]12
- Potency [1]: inactive

Structure (SMILES): OC[C@H]1O[C@@H](OC[C@H]2O[C@@H](OC/C=C/c3ccccc3)[C@H](O)[C@@H](O)[C@@H]2O)[C@@H](O)[C@@H]1O
- Potency [1]: inactive

Structure (SMILES): CCCCCC/C=C/CCCCCCCCCC(=O)O
- Potency [1]: inactive

Structure (SMILES): COc1cc(/C=C/c2ccccc2)oc(=O)c1
- Potency [1]: inactive

Structure (SMILES): C[C@]12CC[C@H]3[C@@H](CCC4=CC(=O)CC[C@@]43C)[C@@H]1CC[C@@H]2O
- Potency [2]: > 92 µM
- Potency [3]: > 92 µM
- Potency [4]: > 92 µM
- Potency [5]: > 92 µM
- Potency [6]: inactive
- Potency [7]: inactive
- activity change, negative = cytotoxicity [8]: -15.1% [at 91.7 µM]
- outcome [9]: inactive
- outcome [10]: inactive
- outcome [11]: inactive
- outcome [12]: inactive
- outcome [13]: inactive
- outcome [14]: inactive
- outcome [15]: inactive
- outcome [16]: inactive
- caspase-3 activation [17]: -4.12% [at 91.7 µM]
- Potency [18]: inactive
- outcome [19]: inactive
- max response [20]: -2.99%

Structure (SMILES): CCCCCCCCCCCCCCCCCCCCCC(=O)O
- Potency [1]: inactive

Structure (SMILES): CC(C)=CCC[C@](C)(O[C@@H]1O[C@H](CO)[C@@H](O)[C@H](O)[C@H]1O)[C@H]1CC[C@]2(C)[C@@H]1[C@H](O)C[C@@H]1[C@@]3(C)CC[C@H](O)C(C)(C)[C@@H]3[C@@H](O[C@@H]3O[C@H](CO)[C@@H](O)[C@H](O)[C@H]3O[C@@H]3O[C@@H](C)[C@H](O)[C@@H](O)[C@H]3O)C[C@]12C
- Potency [1]: inactive

Structure (SMILES): COc1ccc(C(=O)O)cc1
- Potency [1]: inactive

Structure (SMILES): C=C[C@](C)(O)CCC=C(C)C
- Potency [1]: inactive

Structure (SMILES): CC(=O)O[C@H]1[C@H](O[C@H]2CC[C@]34C[C@]35CC[C@]3(C)[C@@H]([C@@]6(C)CC[C@@H](C(C)(C)O)O6)[C@@H](O)C[C@@]3(C)[C@@H]5C[C@H](O[C@@H]3O[C@H](CO)[C@@H](O)[C@H](O)[C@H]3O)[C@H]4C2(C)C)OC[C@@H](O)[C@@H]1O
- Potency [1]: inactive

Structure (SMILES): CCCCCC(=O)O
- Potency [1]: inactive

Structure (SMILES): NC(Cc1c[nH]c2ccccc12)C(=O)O (stereo unspecified)
- Potency [1]: inactive

Structure (SMILES): CC1(C)CC[C@]2(C(=O)O)CC[C@]3(C)C(=CCC4[C@@]5(C)CC[C@H](O)[C@@](C)(CO)C5CC[C@]43C)[C@H]2C1 (stereo partly specified)
- Potency [1]: inactive
